Experiment [1] concerns the target Rap guanine nucleotide exchange factor 3 (Homo sapiens) (UniProt O95398). The experiment in a line: Confirmatory qHTS for antagonist of cAMP-regulated guanine nucleotide exchange factor 3 (EPAC1) (AID 1645880).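 Note: plate controls were DMSO only for no effect and full effect of the ATA control for full effect; nearly all actives have a fitted effect of over 55% in size.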 To be noted: EPAC1 Rap1B-BODIPY-GDP exchange, fluorescence; activity, negative = inhibition: at 115 µM (top of the series). An outline of the steps:
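Released BODIPY-GDP fluoresces less than Rap1-bound BODIPY-GDP; the signal is followed at 480/540 nm at 5-min intervals over 30 min, after 5 min at room temperature. Reactions contain 100 nM EPAC1, 250 nM RAP1B-BODIPY-GDP and 50 uM GDP; results are normalized to ATA and DMSO.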
A general note: In qHTS, concentration-response curves come from the screen itself.

Experiment [2] deals with Rap guanine nucleotide exchange factor 4 (Homo sapiens) (UniProt Q8WZA2). Kind of experiment: Confirmatory qHTS for agonist of cAMP-regulated guanine nucleotide exchange factor 4 (EPAC2) (AID 1645884). For activation: % is set by controls: 0 for no effect and ±100 for the full control effect.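 Note: nucleotide exchange releases bodipy-GDP from Rap1 and this lowers its fluorescence; nearly all actives have a fitted effect of over 65% in size.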 Note: potency is the fitted concentration of half-maximal effect.
Sequence of Rap guanine nucleotide exchange factor 4 (Homo sapiens) (Q8WZA2 whole entry, looked up): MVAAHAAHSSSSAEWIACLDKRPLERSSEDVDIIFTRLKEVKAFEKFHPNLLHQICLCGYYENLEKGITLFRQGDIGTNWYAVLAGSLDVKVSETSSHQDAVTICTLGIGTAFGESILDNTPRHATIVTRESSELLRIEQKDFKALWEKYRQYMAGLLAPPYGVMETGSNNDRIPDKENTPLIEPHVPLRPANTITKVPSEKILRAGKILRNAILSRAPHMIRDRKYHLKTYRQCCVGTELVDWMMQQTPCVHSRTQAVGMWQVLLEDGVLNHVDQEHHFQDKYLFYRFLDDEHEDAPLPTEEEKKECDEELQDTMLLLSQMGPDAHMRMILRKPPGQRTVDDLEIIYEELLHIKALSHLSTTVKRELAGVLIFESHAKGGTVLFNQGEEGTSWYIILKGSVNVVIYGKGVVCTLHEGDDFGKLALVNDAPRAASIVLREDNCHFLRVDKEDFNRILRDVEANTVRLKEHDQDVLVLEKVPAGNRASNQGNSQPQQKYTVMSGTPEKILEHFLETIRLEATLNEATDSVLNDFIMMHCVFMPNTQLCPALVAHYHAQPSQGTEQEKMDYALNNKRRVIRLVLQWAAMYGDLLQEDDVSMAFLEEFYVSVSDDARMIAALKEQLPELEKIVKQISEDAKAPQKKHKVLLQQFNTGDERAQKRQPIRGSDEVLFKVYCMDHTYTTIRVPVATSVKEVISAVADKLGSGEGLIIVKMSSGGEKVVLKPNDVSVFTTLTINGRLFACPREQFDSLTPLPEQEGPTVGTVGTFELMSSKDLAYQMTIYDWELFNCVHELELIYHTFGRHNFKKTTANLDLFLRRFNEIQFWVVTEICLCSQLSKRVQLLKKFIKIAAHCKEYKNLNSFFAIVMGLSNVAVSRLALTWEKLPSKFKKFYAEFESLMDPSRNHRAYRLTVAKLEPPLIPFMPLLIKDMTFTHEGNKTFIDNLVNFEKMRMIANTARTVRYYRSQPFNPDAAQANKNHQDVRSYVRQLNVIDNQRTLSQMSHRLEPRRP
Experiment [3] shares this target. The experiment in a line: Confirmatory qHTS for antagonist of cAMP-regulated guanine nucleotide exchange factor 4 (EPAC2) (AID 1645885). For activity change, negative = inhibition: % is set by controls: 0 for no effect and ±100 for the full control effect. Note: nearly all actives have a fitted effect of over 25% in size. Note: potency is the fitted concentration of half-maximal effect.
For experiment [4], the target named is Rap guanine nucleotide exchange factor 3 (Homo sapiens) (UniProt O95398). The experiment in a line: Counterscreen qHTS for antagonist of cAMP-regulated guanine nucleotide exchange factor 3 (EPAC1) (AID 1645888). Note: % of control where 0% means no effect. The essentials: (§1)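 Rap1B-BODIPY-GDP 250 nM + GDP 50 uM; cpds 7-pt, final 9.74 nM–152 uM (activator mode) or from 7.32 nM upwards (inhibitor mode); RT; FI 480/540 nm at 5 and 30 min, then ± cAMP, reread.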
Sequence of Rap guanine nucleotide exchange factor 3 (Homo sapiens) (O95398 whole entry, looked up): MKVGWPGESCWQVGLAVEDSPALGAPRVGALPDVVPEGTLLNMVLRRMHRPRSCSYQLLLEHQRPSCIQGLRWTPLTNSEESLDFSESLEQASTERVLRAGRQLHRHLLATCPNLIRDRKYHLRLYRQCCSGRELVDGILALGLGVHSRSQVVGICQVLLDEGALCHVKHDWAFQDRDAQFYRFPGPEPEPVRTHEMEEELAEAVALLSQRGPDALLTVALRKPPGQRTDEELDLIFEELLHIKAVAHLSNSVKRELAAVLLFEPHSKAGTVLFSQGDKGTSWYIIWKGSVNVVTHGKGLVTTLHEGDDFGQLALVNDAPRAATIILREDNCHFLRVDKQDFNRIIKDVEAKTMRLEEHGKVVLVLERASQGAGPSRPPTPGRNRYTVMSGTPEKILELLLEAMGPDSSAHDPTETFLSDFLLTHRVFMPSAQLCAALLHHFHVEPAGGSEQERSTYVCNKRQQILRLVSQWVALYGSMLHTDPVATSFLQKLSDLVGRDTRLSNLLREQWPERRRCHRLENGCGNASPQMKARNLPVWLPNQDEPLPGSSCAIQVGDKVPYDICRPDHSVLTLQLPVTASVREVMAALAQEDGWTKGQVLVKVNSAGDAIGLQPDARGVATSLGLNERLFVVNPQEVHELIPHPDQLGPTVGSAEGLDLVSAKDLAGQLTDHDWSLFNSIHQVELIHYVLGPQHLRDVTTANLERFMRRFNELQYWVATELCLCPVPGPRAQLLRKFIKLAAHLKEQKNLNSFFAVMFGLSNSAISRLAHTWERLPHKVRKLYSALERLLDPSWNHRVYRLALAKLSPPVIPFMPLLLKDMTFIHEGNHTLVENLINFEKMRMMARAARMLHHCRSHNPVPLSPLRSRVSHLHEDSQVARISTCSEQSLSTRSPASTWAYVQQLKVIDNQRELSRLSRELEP
On the technique in general: A counterscreen serves to expose hits that act by an unwanted route or on another target.

Experiment [5] shares this target. The experiment in a line: Counterscreen qHTS for agonist of cAMP-regulated guanine nucleotide exchange factor 3 (EPAC1) (AID 1645889). For activation: % of control where 0% means no effect. Note: nearly all actives have a fitted effect of over 40% in size. Note: potency is the fitted concentration of half-maximal effect. An outline of the steps: as §1
The target of experiment [6] is Tumor susceptibility gene 101 protein (Homo sapiens) (UniProt Q99816). The experiment in a line: qHTS Assay for Iinhibitors of HIV-1 Budding by Blocking the Interaction of PTAP/TSG101: Hit Validation (AID 651600). For activity change, negative = inhibition: % is set by controls: 0 for no effect and ±100 for the full control effect. Note: nearly all actives have a fitted effect of over 70% in size. Note: potency is the fitted concentration of half-maximal effect. An outline of the steps: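 Fluorescence polarization binding assay: Tsg101 binding domain (10 uM) mixed with compounds and FITC-labeled PTAP peptide (50 nM) in HEPES pH 7.5, 0.15 M NaCl, 0.01% Tween 20, EDTA, TCEP; 20 min at r.t.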
Sequence of Tumor susceptibility gene 101 protein (Homo sapiens) (Q99816 whole entry, looked up, the tested form may be a part): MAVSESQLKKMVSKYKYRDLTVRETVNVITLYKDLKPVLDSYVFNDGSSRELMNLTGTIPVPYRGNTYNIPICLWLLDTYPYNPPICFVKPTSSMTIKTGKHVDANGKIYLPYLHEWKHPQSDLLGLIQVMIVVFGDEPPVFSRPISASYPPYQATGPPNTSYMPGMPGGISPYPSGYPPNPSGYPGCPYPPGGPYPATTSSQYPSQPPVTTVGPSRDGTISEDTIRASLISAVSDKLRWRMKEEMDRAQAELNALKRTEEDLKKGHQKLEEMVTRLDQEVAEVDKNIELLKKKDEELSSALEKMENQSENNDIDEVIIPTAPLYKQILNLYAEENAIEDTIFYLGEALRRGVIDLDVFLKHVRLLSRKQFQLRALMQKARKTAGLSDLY

Experiment [7] in a line: AP1 Signaling Pathway (AID 357; active = well fitted curve in either direction with a large enough effect, not every such curve was filed as active; note: % is set by controls: 0 for no effect and ±100 for the full control effect). The following applies: ME-180 AP-1-bla reporter, EGF-induced, beta-lactamase ratio, 5 h; at 7.69 µM (top of the series) unless noted. The essentials: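 ME-180 cells with beta-lactamase reporter under AP-1 response element, stimulated with EC50 EGF; compounds tested in titration series, 5 h at 37 °C. CCF4 substrate added 2.5 h at room temperature; 460/530 nm emission ratio gave %activity and AC50.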

The target in experiment [8] is Glucocorticoid receptor (Homo sapiens) (UniProt P04150). Kind of experiment: GR-GFP Redistribution (AID 450;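 active = compounds whose dose series gives a full or clear partial fitted curve of increased nuclear translocation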; note: potency is the fitted concentration of half-maximal effect). The following applies: U2OS GR-GFP nuclear translocation, laser cytometry, 2 h.
Sequence of Glucocorticoid receptor (Homo sapiens) (P04150 whole entry, looked up): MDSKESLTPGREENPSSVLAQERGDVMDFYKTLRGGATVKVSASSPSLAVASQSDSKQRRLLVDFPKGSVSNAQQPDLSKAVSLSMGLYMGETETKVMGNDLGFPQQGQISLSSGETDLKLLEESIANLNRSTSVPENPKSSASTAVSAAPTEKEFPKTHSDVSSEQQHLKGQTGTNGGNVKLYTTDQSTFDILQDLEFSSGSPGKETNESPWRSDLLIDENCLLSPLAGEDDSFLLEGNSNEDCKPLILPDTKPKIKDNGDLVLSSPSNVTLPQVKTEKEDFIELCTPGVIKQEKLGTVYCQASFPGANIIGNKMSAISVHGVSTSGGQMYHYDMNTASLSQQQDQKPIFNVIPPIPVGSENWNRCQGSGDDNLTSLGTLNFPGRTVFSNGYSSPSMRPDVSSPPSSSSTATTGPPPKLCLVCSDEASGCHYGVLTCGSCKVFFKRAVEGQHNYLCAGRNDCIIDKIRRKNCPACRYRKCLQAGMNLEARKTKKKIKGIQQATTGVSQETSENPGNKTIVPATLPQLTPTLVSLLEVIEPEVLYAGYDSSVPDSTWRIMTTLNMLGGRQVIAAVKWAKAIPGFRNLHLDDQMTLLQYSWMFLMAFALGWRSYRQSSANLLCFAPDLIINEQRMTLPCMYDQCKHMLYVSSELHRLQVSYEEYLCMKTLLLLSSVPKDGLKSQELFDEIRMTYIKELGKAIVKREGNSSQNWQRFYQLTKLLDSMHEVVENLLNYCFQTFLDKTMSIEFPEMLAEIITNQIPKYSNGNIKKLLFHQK
A short description of experiment [9]: qHTS Assay for Identification of Small Molecule Agonists for Hypoxia Response Element Signaling Pathway (AID 914; active = well fitted activation curve with a large enough effect in the signal ratio, with a control signal flat, not every such curve was filed as active; the % refers to the signal ratio; note: potency is the fitted concentration of half-maximal effect). To be noted: ME-180 (cervical carcinoma) HRE-bla reporter, beta-lactamase ratio, CoCl2, 17 h; activation: active compounds read high. An outline of the steps:
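Compounds in a titration series were added to ME-180 reporter cells alongside an EC50 level of CoCl2. After 17 hours, beta-lactamase activity was read as the 460nm/530nm emission ratio of CCF4, giving AC50 values.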

Values without a mark were called inactive. Inconclusive results are not listed. The source made the active and inactive calls. Unless noted, calls come from the whole dose curve; as a rule, active = well fitted curve in the direction sought with a large enough effect; inconclusive = small, poorly fitted or top-dose-only effect, or another doubt; inactive = no such curve, though single readings can be large; an effect the other way counts as inactive or inconclusive.

`CC(C)CCn1c(Oc2ccccc2F)nc2c1c(=O)n(C)c(=O)n2C`: the Potency result in experiment [1], in experiment [2], in [3], in [4] and in [5] was “inactive” each time.

Consider `N#CC1=C(N)OC2=C(CC/C2=C\c2ccccc2)C1c1ccccc1` (stereo unspecified), for which the Potency result in experiment [1], in [3], in [4] and in experiment [5] was “inactive” throughout. Besides, the Potency in experiment [2] was 112 µM (active).

On to `Cc1nc2ccccc2n2c(O)c(CC(=O)O)cc12`, for which the Potency was 14.6 µM (active) in [6], 112 µM (active) in experiment [2] and 44.7 µM (active) in [5]. Further, the Potency entry in [1], in [3] and in [4] was “inactive” in each case.

With `COc1ccccc1CNc1cc(C)nc2nc(-c3ccc(C)cc3)nn12`, the Potency entry in experiment [1], in experiment [2], in experiment [3], in experiment [4] and in experiment [5] was “inactive” throughout.

As for `O=C(/C=C/c1ccc(N2CCOCC2)cc1)c1ccccc1`, the Potency result in experiment [1], in [2], in [3], in experiment [4] and in experiment [5] was “inactive” in each case.

In the case of `N#C/C(=C\c1ccc(N2CCOCC2)o1)c1nc2ccccc2[nH]1`, the Potency entry in [1], in [3] and in [4] was “inactive” in each case. The results for the Potency in experiment [2] and in experiment [5] were 112 µM (active) and 39.8 µM (active), respectively.

With `CCN(CC)c1ccc2cc(C(=O)Nc3ccccn3)c(=O)oc2c1`, in experiment [7], the activity change, negative = inhibition was 7.12% [at 17.2 µM]. For the same compound, the figures for the Potency in experiment [8], in experiment [9] and in experiment [2] were > 20.6 µM, 3.98 µM (active) and 100 µM (active), respectively. Further, the Potency result in [1], in experiment [3], in experiment [4] and in experiment [5] was “inactive” throughout.

Consider `CN(C)c1ccc(/C=C2\SC(=S)N(Nc3ncc(C(F)(F)F)cc3Cl)C2=O)cc1`, for which the Potency result in [1] and in experiment [4] was “inactive” throughout. Besides, the figures for the Potency in experiment [2], in [3] and in experiment [5] were 112 µM (active), 16.9 µM (active) and 17.8 µM (active), respectively.

In the case of `Nc1ccc2nc3c(=O)n(CCc4ccccc4)c(=O)[nH]c3nc2c1`, the Potency is 3.26 µM (active) in experiment [6], 100 µM (active) in [2], 42.6 µM (active) in [3] and 70.8 µM (active) in experiment [5]. Also, the Potency result in [1] and in [4] was “inactive” each time.

As for `CCCCCn1nc(-c2ccccc2)c2nc3ccccc3nc21`, the Potency entry in [1] and in experiment [3] was “inactive” throughout. For the same compound, the activation in experiment [2] is 2.69% [at 17.1 µM, percent relative to cAMP agonist control]; in experiment [5] it was 10.8% [at 30.8 µM]. In addition, in experiment [4], the activity change, negative = inhibition is 19.6% [at 30.8 µM].

With `CCN(CC)c1ccc2cc(C=O)c(=O)oc2c1`, the Potency entry in experiment [1] and in experiment [3] was “inactive” in each case. In addition, the activation in experiment [2] was 6.38% [at 17.1 µM, percent relative to cAMP agonist control]. In addition, the activity change, negative = inhibition in [4] is 96.9% [at 30.8 µM]. Further, in experiment [5], the Potency was 12.6 µM (active).

Turning to `COc1ccc(-c2nc(N/N=C(\C)c3ccc(O)cc3)c3ccccc3n2)cc1`, the Potency result in experiment [1] and in experiment [3] was “inactive” each time. For the same compound, the activation was -0.683% [at 17.1 µM, percent relative to cAMP agonist control] in [2] and 22.7% [at 30.8 µM] in experiment [5]. Moreover, in experiment [4], the activity change, negative = inhibition is 8.99% [at 30.8 µM].

As to `CCCN1C(=O)c2cccc3c(N4CCCCC4)ccc(c23)C1=O`, the Potency entry in experiment [1], in experiment [3] and in experiment [4] was “inactive” each time. Also, the Potency was 100 µM (active) in [2] and 39.8 µM (active) in experiment [5].

For the compound `Cc1ccc2oc(=O)c(/C=C(\O)c3ccccc3)nc2c1`, the Potency entry in [6], in experiment [1] and in experiment [3] was “inactive” throughout. Further, the activation was 10.1% [at 17.1 µM, percent relative to cAMP agonist control] in experiment [2] and 12.5% [at 30.8 µM] in experiment [5]. In [4], the activity change, negative = inhibition was 0.517% [at 30.8 µM].

These data come from PubChem BioAssay (NCATS).
